# Assay results published in the antibiotic and cytotoxicity screens of Wong et al. (2023).
# About 3,300 (8.5%) of roughly 39,000 compounds were called active. The list comes from a sample in which actives are over-represented; it also holds similar structures and randomly drawn compounds.
# Test system: HepG2
# Assay: cytotoxicity call (relative viability < 0.9)
# Details: 10 µM
row,SMILES,cytotoxicity call
1,C[C@@H]1CN([C@H](C)CO)C(=O)Cc2cc(NS(=O)(=O)c3ccccc3)ccc2O[C@H]1CN(C)Cc1ccc(Oc2ccccc2)cc1,active
2,C[C@H](N)C(=O)N[C@@]1(C(=O)O)C[C@@H](Sc2nnc[nH]2)[C@H]2[C@H](C(=O)O)[C@H]21,inactive
3,C[C@H]1CN([C@@H](C)CO)C(=O)c2cc(NC(=O)C3CC3)ccc2O[C@H]1CN(C)C(=O)NC1CCCCC1,inactive
4,C[C@H](CO)N1C[C@H](C)[C@@H](CN(C)S(=O)(=O)c2ccc(C#N)cc2)OCc2cnnn2CCCC1=O,inactive
5,C[C@@H]1CN([C@H](C)CO)C(=O)c2c(c3ccccc3n2C)-c2ccccc2CO[C@H]1CN(C)C(=O)[C@H](C)c1ccccc1,inactive
6,CC1=C(C)C(=O)C(C(CCCCCC(=O)O)c2ccccc2)=C(C)C1=O (stereo not given),inactive
7,CC1(C)CCC2=C(O1)C(=O)c1ccccc1C2=O [alpha-LAPACHONE ],inactive
8,CN(C)CC(=O)N[C@@H]1CC[C@H](CCNS(=O)(=O)c2ccccc2)O[C@H]1CO,inactive
9,CS(=O)(=O)N1CCOC[C@]2(CN(C(=O)c3ccc[nH]3)CCO2)C1,inactive
10,C[C@@H]1CCCCO[C@H](CN(C)C(=O)Nc2ccc(C(F)(F)F)cc2)[C@H](C)CN([C@H](C)CO)C(=O)c2cc(NS(=O)(=O)c3ccc(Cl)cc3)ccc2O1,active
11,CO[C@@H]1CN(C)C(=O)c2cc(NC(=O)Nc3ccccc3F)ccc2OC[C@@H](C)N(Cc2ccccc2C(=O)O)C[C@H]1C,inactive
12,Cc1cc(C(=O)Nc2cccc3c2O[C@@H](CN(C)S(=O)(=O)c2cn(C)cn2)[C@@H](C)CN([C@H](C)CO)C3=O)n(C)n1,inactive
13,Cc1ccc(S(=O)(=O)N2CCOCC2)cc1NC(=O)CN1C(=O)CN(C)C1=O,inactive
14,C[C@H]1CN([C@@H](C)CO)C(=O)c2cccc(NC(=O)Nc3cccc4ccccc34)c2O[C@@H]1CN(C)S(=O)(=O)c1ccc(F)cc1,active
15,C[C@H](CO)N1C[C@H](C)[C@@H](CN(C)Cc2ccc3c(c2)OCO3)OCc2ccccc2-c2c(n(C)c3ccccc23)C1=O,inactive
16,CO[C@H]1CN(C)C(=O)c2cc(NS(C)(=O)=O)ccc2OC[C@H](C)N(S(C)(=O)=O)C[C@H]1C,inactive
17,Cc1cc(C(=O)Nc2cccc3c2O[C@@H](CN(C)C(=O)Nc2ccccc2)[C@H](C)CN([C@@H](C)CO)C3=O)n(C)n1,inactive
18,C[C@H](CO)N1C[C@H](C)[C@@H](CN(C)Cc2ccc(C(=O)O)cc2)Oc2ccc(NC(=O)c3ccncc3)cc2C1=O,inactive
19,COc1ccc(NC(=O)Nc2cccc3c2O[C@H](CN(C)Cc2ccc(C(=O)Nc4ccccc4N)cc2)[C@@H](C)CN([C@@H](C)CO)C3=O)cc1,inactive
20,COc1ccc(S(=O)(=O)Nc2ccc3c(c2)CC(=O)N([C@H](C)CO)C[C@@H](C)[C@H](CN(C)Cc2ccc(Oc4ccccc4)cc2)O3)cc1,active

row,SMILES,cytotoxicity call
1,COc1ccc(S(=O)(=O)Nc2ccc3c(c2)CC(=O)N([C@@H](C)CO)C[C@H](C)[C@H](CN(C)Cc2ccc(Oc4ccccc4)cc2)O3)cc1,inactive
2,C[C@H](CO)N1C[C@H](C)[C@@H](CN(C)Cc2cccc3c2OCCCO3)OCc2cn(nn2)CCCC1=O,inactive
3,C[C@@H]1CCCCO[C@H](CN(C)Cc2ccc(C(F)(F)F)cc2)[C@H](C)CN([C@H](C)CO)C(=O)c2cc(NC(=O)Nc3ccc4c(c3)OCO4)ccc2O1,active
4,Cc1noc(C)c1NC(=O)Nc1ccc2c(c1)C(=O)N([C@H](C)CO)C[C@H](C)[C@@H](CN(C)S(=O)(=O)c1ccc(F)cc1)OCCCC[C@@H](C)O2,inactive
5,C[C@@H]1CN([C@@H](C)CO)C(=O)c2cc(Br)cnc2O[C@@H]1CN(C)S(=O)(=O)c1ccc(F)cc1,inactive
6,C[C@H]1CCCCO[C@@H](CN(C)C(=O)NC2CCCCC2)[C@@H](C)CN([C@@H](C)CO)C(=O)c2cc(NC(=O)Cc3ccccc3)ccc2O1,inactive
7,COc1cccc(OC)c1O,inactive
8,N[C@@H]1CC[C@@H](c2ccc(Cl)c(Cl)c2)c2ccccc21,active
9,Cc1noc(C)c1S(=O)(=O)Nc1ccc2c(c1)C(=O)N([C@H](C)CO)C[C@@H](C)[C@H](CN(C)CC1CCCCC1)OCCCC[C@@H](C)O2,inactive
10,Cc1ccc(S(=O)(=O)N(C)C[C@H]2Oc3ccc(NC(=O)C4CC4)cc3CC(=O)N([C@@H](C)CO)C[C@@H]2C)cc1,inactive
11,C[C@@H]1CCCCO[C@H](CN(C)Cc2ccc(Cl)c(Cl)c2)[C@@H](C)CN([C@H](C)CO)C(=O)c2cc(NS(=O)(=O)c3ccc(Cl)cc3)ccc2O1,active
12,C[C@@H]1CN([C@@H](C)CO)C(=O)c2cccc(NC(=O)Nc3cccc4ccccc34)c2O[C@@H]1CN(C)Cc1ccc(C(=O)Nc2ccccc2N)cc1,inactive
13,C[C@@H]1CCCCO[C@@H](CN(C)S(=O)(=O)c2cccs2)[C@H](C)CN([C@@H](C)CO)C(=O)c2cc(NC(=O)NC3CCCCC3)ccc2O1,inactive
14,Cc1noc(C)c1NC(=O)Nc1ccc2c(c1)C(=O)N([C@H](C)CO)C[C@H](C)[C@H](CN(C)S(=O)(=O)c1ccc(F)cc1)OCCCC[C@@H](C)O2,inactive
15,C[C@@H]1CN([C@H](C)CO)C(=O)c2cccc(NC(=O)C3CCOCC3)c2O[C@@H]1CN(C)Cc1ccc(C(=O)O)cc1,inactive
16,CNC(=O)Nc1ccc(-c2nc(N3C[C@H]4CC[C@@H](C3)O4)c3cnn(C4CCC5(CC4)OCCO5)c3n2)cc1,inactive
17,NCCCC[C@H](NC(=O)[C@@H]1CCCN1C(=O)[C@@H]1CSSC[C@H](N)C(=O)N[C@@H](Cc2ccccc2)C(=O)N[C@@H](Cc2ccccc2)C(=O)NC(CCC(N)=O)C(=O)N[C@@H](CC(N)=O)C(=O)N1)C(=O)NCC(N)=O (stereo not given in full),inactive
18,COc1ccc([C@H]([C@@H](O)Cc2ccccc2)N(C/C=C/[C@@H](O)c2ccccc2)[C@@H](Cc2ccccc2)C(OC)OC)cc1,inactive
19,C=CCN1C(=O)[C@@]2(O[C@H](CCOC(=O)NCCCCCC(=O)NO)[C@@H]([Si](C)(C)c3ccc(OC)cc3)[C@@H]2C)c2cc(I)ccc21,inactive
20,C[C@@H]1CN([C@@H](C)CO)C(=O)c2cc(NS(=O)(=O)c3cccs3)ccc2O[C@@H](C)CCCCO[C@H]1CN(C)Cc1ccc(C(F)(F)F)cc1,inactive

row,SMILES,cytotoxicity call
1,COc1ccc(NC(=O)N(C)C[C@H]2OCCCC[C@H](C)Oc3ccc(NC(=O)Nc4ccccc4)cc3C(=O)N([C@@H](C)CO)C[C@@H]2C)cc1,inactive
2,O=C(C[C@H]1CC[C@@H]2[C@H](COC[C@@H](O)CN2S(=O)(=O)c2ccc(Oc3ccccc3)cc2)O1)NCCN1CCCCC1,inactive
3,CO[C@@H](CN(C)C(=O)c1ccc2c(c1)OCO2)[C@H](C)CN([C@@H](C)CO)S(=O)(=O)c1ccc(F)cc1,inactive
4,C[C@@H]1CCCCO[C@@H](CN(C)S(=O)(=O)c2cccs2)[C@H](C)CN([C@@H](C)CO)C(=O)c2cc(NC(=O)C3CCCCC3)ccc2O1,inactive
5,O=C(O)[C@H]1CCS(=O)(=O)C1,inactive
6,C[C@H]1CCCCO[C@H](CN(C)Cc2ccc3c(c2)OCO3)[C@@H](C)CN([C@@H](C)CO)C(=O)c2cc(NC(=O)Nc3ccc4c(c3)OCO4)ccc2O1,inactive
7,NC(CC(=O)O)C(=O)O (stereo not given),inactive
8,C[C@@H]1CCCCO[C@@H](CN(C)Cc2ccc(Cl)c(Cl)c2)[C@H](C)CN([C@H](C)CO)C(=O)c2cc(NS(=O)(=O)c3ccc(Cl)cc3)ccc2O1,active
9,C[C@@H]1CN([C@@H](C)CO)C(=O)CCCn2nncc2CO[C@H]1CN(C)S(=O)(=O)c1ccc(-c2ccccc2)cc1,inactive
10,CC(C)CC#Cc1ccc2c(c1)O[C@H](CN(C)S(=O)(=O)c1cccc(F)c1)[C@H](C)CN([C@@H](C)CO)S2(=O)=O,active
11,COc1cc(C[C@H]2CO[C@H](c3ccc(O)c(OC)c3)[C@@H]2CO[C@H]2O[C@@H](CO)[C@@H](O)[C@@H](O)[C@@H]2O)ccc1O,active
12,COc1ccc(NC(=O)Nc2ccc3c(c2)C(=O)N([C@H](C)CO)C[C@@H](C)[C@@H](CN(C)Cc2ccc(C(F)(F)F)cc2)OCCCC[C@@H](C)O3)cc1,active
13,Cc1ccc(S(=O)(=O)Nc2ccc3c(c2)C(=O)N([C@@H](C)CO)C[C@@H](C)[C@H](CN(C)S(=O)(=O)c2ccc(C)cc2)OCCCC[C@@H](C)O3)cc1,active
14,COc1ccc(S(=O)(=O)N(C)C[C@@H]2Oc3c(NC(=O)Nc4cccc5ccccc45)cccc3C(=O)N([C@@H](C)CO)C[C@H]2C)c(OC)c1,active
15,C[C@@H]1CN([C@H](C)CO)C(=O)c2cc(NC(=O)C3CCCCC3)ccc2O[C@@H](C)CCCCO[C@@H]1CN(C)C(=O)CCC(F)(F)F,inactive
16,C[C@H](CO)N1C[C@H](C)[C@@H](CN(C)CC2CCCCC2)Oc2ccc(NC(=O)CCN3CCOCC3)cc2CC1=O,inactive
17,C[C@@H]1CN([C@H](C)CO)C(=O)Cc2cc(NC(=O)c3ccncc3)ccc2O[C@H]1CN(C)Cc1ccc(-c2ccccc2)cc1,inactive
18,COc1ccc(NC(=O)Nc2cccc3c2O[C@H](CN(C)Cc2ccc(Oc4ccccc4)cc2)[C@H](C)CN([C@H](C)CO)C3=O)cc1,inactive
19,COc1ccc(CN(C)C[C@@H]2OCCCC[C@@H](C)Oc3ccc(NC(=O)Nc4ccc5c(c4)OCO5)cc3C(=O)N([C@@H](C)CO)C[C@@H]2C)cc1,active
